# According to paper PMC12820563, “FoxP3 forms a head-to-head dimer in vivo and stabilizes its multimerization on adjacent microsatellites”:
# Over roughly 16,000 sequences, “rpm ratio (pull-down/input)” has its median near 0.5; the highest 2% begin near 5.5. What follows is part of a selection rich in the highest values, with near analogues and random picks from the rest.
# Target: T1, MBP-FoxP3dN (Mus musculus, UniProt Q99JB6 188-423)
# T1 sequence: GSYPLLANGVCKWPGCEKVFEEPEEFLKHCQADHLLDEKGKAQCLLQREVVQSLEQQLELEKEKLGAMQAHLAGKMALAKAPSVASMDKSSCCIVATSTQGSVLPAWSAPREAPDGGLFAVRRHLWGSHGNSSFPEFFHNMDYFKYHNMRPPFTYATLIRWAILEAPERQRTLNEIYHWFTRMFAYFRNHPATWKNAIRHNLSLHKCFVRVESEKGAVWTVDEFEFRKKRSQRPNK
# Experiment: PD-seq (MBP pull-down with sequencing); 20 mM Tris-HCl pH 7.5, 100 mM NaCl, 1.5 mM MgCl2, 0.4 uM protein, 0.1 uM dsDNA library, 30 min, room temperature, amylose pull-down; high values mean tight binding
# Conditions: protein: recombinant; tags: His6-MBP; chain copies: 2; dsDNA, one strand shown
# In short: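 Binding is the reads-per-million enrichment of pull-down relative to input, pooled across replicates. For this, 0.4 µM His6-MBP-tagged mouse FoxP3 or FoxP1 fragment lacking the N-terminus, made in E. coli, was incubated with 0.1 µM Klenow-filled double-stranded degenerate DNA library for 30 min at room temperature in Tris pH 7.5 buffer with NaCl and MgCl2. Complexes bound to amylose resin were washed three times before proteinase K released the DNA for PCR barcoding and Illumina sequencing.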
row,Sequence,binding signal
1,GATGATTGTTCTCCCAGCTGATGAATTTGCGAATTCGAGTAAACAAATTTTCCTAATCTTTCTGTTCAAGCGCCATCTAC,1.18 RPM ratio (pull-down/input)
2,GATGATTGTTCTCCCAGCTGATGAATTTGTTGGGTCGAGTAAACAAATTTTCCTAATCTTTCTGTTCAAGCGCCATCTAC,7.61 RPM ratio (pull-down/input)
3,GATGATTGTTCTCCCAGCTGATGAATTCGGATGGTCGAGTAAACAAATTTTCCTAATCTTTCTGTTCAAGCGCCATCTAC,0.433 RPM ratio (pull-down/input)
4,GATGATTGTTCTCCCAGCTGATGAATTGACTATGTCGAGTAAACAAATTTTCCTAATCTTTCTGTTCAAGCGCCATCTAC,0.449 RPM ratio (pull-down/input)
5,GATGATTGTTCTCCCAGCTGATGAATTTGGTGTATCGAGTAAACAAATTTTCCTAATCTTTCTGTTCAAGCGCCATCTAC,3.25 RPM ratio (pull-down/input)
6,GATGATTGTTCTCCCAGCTGATGAATTTTGATGTTCGAGTAAACAAATTTTCCTAATCTTTCTGTTCAAGCGCCATCTAC,3.91 RPM ratio (pull-down/input)
7,GATGATTGTTCTCCCAGCTGATGAATTGCGCCATTCGAGTAAACAAATTTTCCTAATCTTTCTGTTCAAGCGCCATCTAC,6.51 RPM ratio (pull-down/input)
8,GATGATTGTTCTCCCAGCTGATGAATTTACAGGATCGAGTAAACAAATTTTCCTAATCTTTCTGTTCAAGCGCCATCTAC,0.329 RPM ratio (pull-down/input)
9,GATGATTGTTCTCCCAGCTGATGAATTGGGCATCTCGAGTAAACAAATTTTCCTAATCTTTCTGTTCAAGCGCCATCTAC,6.41 RPM ratio (pull-down/input)
10,GATGATTGTTCTCCCAGCTGATGAATTCCTATCGTCGAGTAAACAAATTTTCCTAATCTTTCTGTTCAAGCGCCATCTAC,0.382 RPM ratio (pull-down/input)
11,GATGATTGTTCTCCCAGCTGATGAATTATGGCATTCGAGTAAACAAATTTTCCTAATCTTTCTGTTCAAGCGCCATCTAC,5.55 RPM ratio (pull-down/input)
12,GATGATTGTTCTCCCAGCTGATGAATTCGGACCATCGAGTAAACAAATTTTCCTAATCTTTCTGTTCAAGCGCCATCTAC,0.399 RPM ratio (pull-down/input)
13,GATGATTGTTCTCCCAGCTGATGAATTTGGGTCATCGAGTAAACAAATTTTCCTAATCTTTCTGTTCAAGCGCCATCTAC,0.724 RPM ratio (pull-down/input)
14,GATGATTGTTCTCCCAGCTGATGAATTCGCCCACTCGAGTAAACAAATTTTCCTAATCTTTCTGTTCAAGCGCCATCTAC,0.406 RPM ratio (pull-down/input)
15,GATGATTGTTCTCCCAGCTGATGAATTGTCGTAGTCGAGTAAACAAATTTTCCTAATCTTTCTGTTCAAGCGCCATCTAC,0.56 RPM ratio (pull-down/input)
16,GATGATTGTTCTCCCAGCTGATGAATTTTCCTTATCGAGTAAACAAATTTTCCTAATCTTTCTGTTCAAGCGCCATCTAC,0.31 RPM ratio (pull-down/input)
17,GATGATTGTTCTCCCAGCTGATGAATTTTTGCTGTCGAGTAAACAAATTTTCCTAATCTTTCTGTTCAAGCGCCATCTAC,0.548 RPM ratio (pull-down/input)

row,Sequence,binding signal
1,GATGATTGTTCTCCCAGCTGATGAATTTGGTTATTCGAGTAAACAAATTTTCCTAATCTTTCTGTTCAAGCGCCATCTAC,3.56 RPM ratio (pull-down/input)
2,GATGATTGTTCTCCCAGCTGATGAATTCAGGCGATCGAGTAAACAAATTTTCCTAATCTTTCTGTTCAAGCGCCATCTAC,0.508 RPM ratio (pull-down/input)
3,GATGATTGTTCTCCCAGCTGATGAATTCAATAGGTCGAGTAAACAAATTTTCCTAATCTTTCTGTTCAAGCGCCATCTAC,0.536 RPM ratio (pull-down/input)
4,GATGATTGTTCTCCCAGCTGATGAATTGATTCAGTCGAGTAAACAAATTTTCCTAATCTTTCTGTTCAAGCGCCATCTAC,0.28 RPM ratio (pull-down/input)
5,GATGATTGTTCTCCCAGCTGATGAATTCCCTGCATCGAGTAAACAAATTTTCCTAATCTTTCTGTTCAAGCGCCATCTAC,0.746 RPM ratio (pull-down/input)
6,GATGATTGTTCTCCCAGCTGATGAATTTTAGTTATCGAGTAAACAAATTTTCCTAATCTTTCTGTTCAAGCGCCATCTAC,1.33 RPM ratio (pull-down/input)
7,GATGATTGTTCTCCCAGCTGATGAATTTGCATGTTCGAGTAAACAAATTTTCCTAATCTTTCTGTTCAAGCGCCATCTAC,3.83 RPM ratio (pull-down/input)
8,GATGATTGTTCTCCCAGCTGATGAATTAGGATGGTCGAGTAAACAAATTTTCCTAATCTTTCTGTTCAAGCGCCATCTAC,0.492 RPM ratio (pull-down/input)
9,GATGATTGTTCTCCCAGCTGATGAATTGTAATTGTCGAGTAAACAAATTTTCCTAATCTTTCTGTTCAAGCGCCATCTAC,2.31 RPM ratio (pull-down/input)
10,GATGATTGTTCTCCCAGCTGATGAATTACGCCTGTCGAGTAAACAAATTTTCCTAATCTTTCTGTTCAAGCGCCATCTAC,5.4 RPM ratio (pull-down/input)
11,GATGATTGTTCTCCCAGCTGATGAATTCGCCATTTCGAGTAAACAAATTTTCCTAATCTTTCTGTTCAAGCGCCATCTAC,1.75 RPM ratio (pull-down/input)
12,GATGATTGTTCTCCCAGCTGATGAATTCTGTAGGTCGAGTAAACAAATTTTCCTAATCTTTCTGTTCAAGCGCCATCTAC,0.948 RPM ratio (pull-down/input)
13,GATGATTGTTCTCCCAGCTGATGAATTCGTCCGTTCGAGTAAACAAATTTTCCTAATCTTTCTGTTCAAGCGCCATCTAC,0.459 RPM ratio (pull-down/input)
14,GATGATTGTTCTCCCAGCTGATGAATTATCGCATTCGAGTAAACAAATTTTCCTAATCTTTCTGTTCAAGCGCCATCTAC,6.64 RPM ratio (pull-down/input)
15,GATGATTGTTCTCCCAGCTGATGAATTATCCCACTCGAGTAAACAAATTTTCCTAATCTTTCTGTTCAAGCGCCATCTAC,0.322 RPM ratio (pull-down/input)
16,GATGATTGTTCTCCCAGCTGATGAATTGTATTTATCGAGTAAACAAATTTTCCTAATCTTTCTGTTCAAGCGCCATCTAC,6.83 RPM ratio (pull-down/input)
